Results from the supplement of paper PMC10849652.
Targets with a hit are over-represented here; the source holds about 7,900 in all. About 0.6% of all pairs of compound and target were hits. Values without a mark were called inactive.

Tests used:
Assay in all cases: log2 fold change, soluble protein after heating vs DMSO (PISA); higher = thermal stabilisation; K562 cells, 10 uM, 30 min; active = over 0.2 and 3.5 SD of the protein, either way, in both replicates (recomputed)
saracatinib = compound: CN1CCN(CCOc2cc(OC3CCOCC3)c3c(Nc4c(Cl)ccc5c4OCO5)ncnc3c2)CC1 [saracatinib]
In short: (§1)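 K562 cells at 2×10^6 cells/mL were treated with 10 μM compound for 30 min. Aliquots were heated for 3 min across 48°C-58°C, pooled, and extracted in PBS with 0.5% NP-40 at 4°C; soluble protein was the supernatant after 21,000xg for 90 min. Soluble protein was quantified by TMTpro 16plex LC-MS/MS with channel sums equalised, and reported as log2 fold change in thermal stability against DMSO controls, with values from duplicates.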

sotrastaurin = compound: CN1CCN(c2nc(C3=C(c4c[nH]c5ccccc45)C(=O)NC3=O)c3ccccc3n2)CC1 [sotrastaurin]
In short: as §1

alvocidib = compound: CN1CC[C@H](c2c(O)cc(O)c3c(=O)cc(-c4ccccc4Cl)oc23)[C@H](O)C1 [alvocidib]
In short: as §1

Tubastatin A = compound: CN1CCc2c(c3ccccc3n2Cc2ccc(C(=O)NO)cc2)C1 [Tubastatin A]
In short: as §1

[1] = compound: CNC(=O)C1=CC=CC=C1NC2=NC(=NC=C2Cl)NC3=C(C=C(C=C3)N4CCOCC4)OC
In short: as §1

defactinib = compound: CNC(=O)c1ccc(Nc2ncc(C(F)(F)F)c(NCc3nccnc3N(C)S(C)(=O)=O)n2)cc1 [defactinib]
In short: as §1

rucaparib = compound: CNCc1ccc(-c2[nH]c3cc(F)cc4c3c2CCNC4=O)cc1 [rucaparib]
In short: as §1

[2] = compound: CNc1nc(-c2ccc3c(N)n[nH]c3c2)cc(N2C[C@@H](C(=O)NC3CCCCC3)CC[C@H]2C)n1
In short: as §1

encorafenib = compound: COC(=O)N[C@@H](C)CNc1nccc(-c2cn(C(C)C)nc2-c2cc(Cl)cc(NS(C)(=O)=O)c2F)n1 [encorafenib]
In short: as §1

[3] = compound: COC(=O)[C@H](CCSC)NC(=O)C1=C(C=C(C=C1)NC[C@H](CS)N)C2=CC=CC=C2
In short: as §1

Sequence of UniProt O60925 (O60925 whole entry, looked up): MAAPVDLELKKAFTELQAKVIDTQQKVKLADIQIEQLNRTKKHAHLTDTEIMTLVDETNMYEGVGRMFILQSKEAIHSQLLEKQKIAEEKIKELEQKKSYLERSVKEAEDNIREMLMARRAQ
Sequence of UniProt Q86TB9 (Q86TB9 whole entry, looked up): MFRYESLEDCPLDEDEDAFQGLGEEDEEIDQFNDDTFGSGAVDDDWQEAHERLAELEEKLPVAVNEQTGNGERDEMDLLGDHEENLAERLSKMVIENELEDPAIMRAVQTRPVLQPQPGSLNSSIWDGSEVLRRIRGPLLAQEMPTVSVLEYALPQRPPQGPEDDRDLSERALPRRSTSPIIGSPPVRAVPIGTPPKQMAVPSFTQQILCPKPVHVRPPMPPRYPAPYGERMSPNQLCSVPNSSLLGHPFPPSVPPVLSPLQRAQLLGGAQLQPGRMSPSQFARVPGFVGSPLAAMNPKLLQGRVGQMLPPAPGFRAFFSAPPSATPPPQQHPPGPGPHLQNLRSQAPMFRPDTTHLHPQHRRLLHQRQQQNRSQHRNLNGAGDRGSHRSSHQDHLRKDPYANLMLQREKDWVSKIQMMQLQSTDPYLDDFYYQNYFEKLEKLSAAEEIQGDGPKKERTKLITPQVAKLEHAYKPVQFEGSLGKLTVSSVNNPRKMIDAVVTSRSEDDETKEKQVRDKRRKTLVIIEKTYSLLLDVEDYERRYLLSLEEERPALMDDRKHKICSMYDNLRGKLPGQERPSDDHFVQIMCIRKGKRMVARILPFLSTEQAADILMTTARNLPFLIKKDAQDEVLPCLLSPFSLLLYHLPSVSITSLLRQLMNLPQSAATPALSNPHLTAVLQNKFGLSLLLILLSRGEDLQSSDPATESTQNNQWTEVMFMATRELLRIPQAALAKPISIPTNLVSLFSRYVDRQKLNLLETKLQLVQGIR
Sequence of UniProt Q01970 (Q01970 whole entry, looked up): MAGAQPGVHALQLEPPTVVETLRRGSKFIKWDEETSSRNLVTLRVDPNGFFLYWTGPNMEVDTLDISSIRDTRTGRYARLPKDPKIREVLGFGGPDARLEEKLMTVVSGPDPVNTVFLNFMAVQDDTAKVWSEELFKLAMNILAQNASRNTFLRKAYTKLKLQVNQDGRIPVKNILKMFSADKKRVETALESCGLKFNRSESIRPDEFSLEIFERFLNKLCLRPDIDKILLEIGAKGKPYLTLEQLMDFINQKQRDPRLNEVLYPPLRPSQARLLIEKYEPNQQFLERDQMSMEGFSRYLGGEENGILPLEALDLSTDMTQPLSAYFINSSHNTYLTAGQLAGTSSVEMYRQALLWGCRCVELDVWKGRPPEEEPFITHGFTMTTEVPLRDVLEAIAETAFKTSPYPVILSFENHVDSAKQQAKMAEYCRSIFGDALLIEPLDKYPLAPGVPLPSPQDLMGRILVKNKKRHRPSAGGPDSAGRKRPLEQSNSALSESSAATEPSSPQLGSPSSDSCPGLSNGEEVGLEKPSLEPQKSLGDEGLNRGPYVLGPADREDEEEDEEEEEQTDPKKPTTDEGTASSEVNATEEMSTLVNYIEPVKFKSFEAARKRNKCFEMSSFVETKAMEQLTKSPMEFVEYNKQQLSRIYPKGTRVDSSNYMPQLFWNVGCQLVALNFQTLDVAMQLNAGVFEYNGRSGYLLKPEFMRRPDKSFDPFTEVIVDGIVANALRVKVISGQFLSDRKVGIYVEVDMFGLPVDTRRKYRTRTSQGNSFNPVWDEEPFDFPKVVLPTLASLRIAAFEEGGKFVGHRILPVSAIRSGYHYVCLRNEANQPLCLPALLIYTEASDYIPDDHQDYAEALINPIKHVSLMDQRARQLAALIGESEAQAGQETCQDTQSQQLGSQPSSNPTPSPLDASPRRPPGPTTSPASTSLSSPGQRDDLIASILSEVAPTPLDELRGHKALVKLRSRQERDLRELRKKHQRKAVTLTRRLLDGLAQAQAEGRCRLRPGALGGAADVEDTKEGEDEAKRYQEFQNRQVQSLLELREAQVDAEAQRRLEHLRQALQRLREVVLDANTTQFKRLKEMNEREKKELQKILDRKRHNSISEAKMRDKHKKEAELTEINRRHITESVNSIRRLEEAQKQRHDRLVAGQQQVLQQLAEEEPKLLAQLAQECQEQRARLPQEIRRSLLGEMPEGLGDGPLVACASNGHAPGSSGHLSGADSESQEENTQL
Sequence of UniProt O00232 (O00232 whole entry, looked up): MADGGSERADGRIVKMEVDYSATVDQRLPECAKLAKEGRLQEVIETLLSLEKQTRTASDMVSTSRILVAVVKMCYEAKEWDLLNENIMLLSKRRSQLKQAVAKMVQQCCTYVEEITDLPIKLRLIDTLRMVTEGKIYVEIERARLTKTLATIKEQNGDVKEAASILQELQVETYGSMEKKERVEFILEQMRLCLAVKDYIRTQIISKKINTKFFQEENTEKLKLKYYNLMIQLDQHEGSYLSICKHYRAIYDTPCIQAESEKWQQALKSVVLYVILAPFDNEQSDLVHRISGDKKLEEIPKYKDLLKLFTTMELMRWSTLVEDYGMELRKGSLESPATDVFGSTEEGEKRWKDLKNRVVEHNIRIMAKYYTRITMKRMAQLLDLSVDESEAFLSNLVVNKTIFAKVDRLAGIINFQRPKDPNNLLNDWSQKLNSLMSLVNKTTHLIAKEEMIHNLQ
Sequence of UniProt P06454 (P06454 whole entry, looked up): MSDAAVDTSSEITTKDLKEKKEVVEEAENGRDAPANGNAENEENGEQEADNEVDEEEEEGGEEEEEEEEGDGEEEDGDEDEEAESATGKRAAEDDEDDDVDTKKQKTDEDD
Sequence of UniProt Q5JVF3 (Q5JVF3 whole entry, looked up): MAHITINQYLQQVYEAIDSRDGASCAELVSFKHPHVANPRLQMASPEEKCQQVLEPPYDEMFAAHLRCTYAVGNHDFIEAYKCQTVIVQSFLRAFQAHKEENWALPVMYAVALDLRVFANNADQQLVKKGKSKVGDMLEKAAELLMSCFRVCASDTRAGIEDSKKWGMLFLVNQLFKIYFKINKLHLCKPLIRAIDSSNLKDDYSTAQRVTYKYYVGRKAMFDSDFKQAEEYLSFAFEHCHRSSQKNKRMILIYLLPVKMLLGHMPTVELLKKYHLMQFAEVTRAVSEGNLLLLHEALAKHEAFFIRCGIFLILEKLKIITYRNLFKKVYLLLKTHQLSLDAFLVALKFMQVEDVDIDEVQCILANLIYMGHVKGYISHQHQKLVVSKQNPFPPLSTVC
Sequence of UniProt Q6GMV3 (Q6GMV3 whole entry, looked up): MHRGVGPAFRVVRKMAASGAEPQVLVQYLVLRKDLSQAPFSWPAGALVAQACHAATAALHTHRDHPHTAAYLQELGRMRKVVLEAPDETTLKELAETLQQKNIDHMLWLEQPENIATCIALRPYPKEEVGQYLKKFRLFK
Sequence of UniProt Q5VTL8 (Q5VTL8 whole entry, looked up): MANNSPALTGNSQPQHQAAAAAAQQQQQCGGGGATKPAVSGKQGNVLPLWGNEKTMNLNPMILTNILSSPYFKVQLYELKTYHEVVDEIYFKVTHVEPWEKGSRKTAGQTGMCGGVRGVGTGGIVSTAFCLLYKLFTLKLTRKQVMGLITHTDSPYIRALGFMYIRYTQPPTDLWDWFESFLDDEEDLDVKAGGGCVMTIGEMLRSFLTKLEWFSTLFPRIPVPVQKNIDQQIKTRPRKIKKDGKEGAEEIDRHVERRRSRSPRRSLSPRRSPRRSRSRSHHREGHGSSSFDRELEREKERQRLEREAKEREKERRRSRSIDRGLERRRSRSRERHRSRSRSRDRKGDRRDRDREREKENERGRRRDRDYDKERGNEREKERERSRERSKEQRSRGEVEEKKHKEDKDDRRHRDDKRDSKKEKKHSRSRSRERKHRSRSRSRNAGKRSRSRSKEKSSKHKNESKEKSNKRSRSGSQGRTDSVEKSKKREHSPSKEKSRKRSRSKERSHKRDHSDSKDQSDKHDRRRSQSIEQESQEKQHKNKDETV
Sequence of UniProt Q9UHX1 (Q9UHX1 whole entry, looked up): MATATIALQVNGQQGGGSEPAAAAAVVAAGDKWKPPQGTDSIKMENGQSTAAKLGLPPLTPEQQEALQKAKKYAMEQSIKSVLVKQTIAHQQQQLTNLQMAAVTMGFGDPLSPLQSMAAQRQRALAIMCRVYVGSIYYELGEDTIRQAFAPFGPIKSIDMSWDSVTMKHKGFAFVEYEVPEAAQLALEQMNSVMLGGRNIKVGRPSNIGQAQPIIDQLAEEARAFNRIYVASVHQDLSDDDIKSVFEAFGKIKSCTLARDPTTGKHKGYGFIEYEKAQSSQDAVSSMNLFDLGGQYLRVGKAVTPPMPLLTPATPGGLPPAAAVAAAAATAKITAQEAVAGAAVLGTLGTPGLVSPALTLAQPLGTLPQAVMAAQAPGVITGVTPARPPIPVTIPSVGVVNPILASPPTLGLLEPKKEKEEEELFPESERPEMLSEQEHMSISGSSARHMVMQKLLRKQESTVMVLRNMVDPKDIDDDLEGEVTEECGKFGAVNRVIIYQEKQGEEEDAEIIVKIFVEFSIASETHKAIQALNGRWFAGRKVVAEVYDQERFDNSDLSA
Sequence of UniProt O15162 (O15162 whole entry, looked up): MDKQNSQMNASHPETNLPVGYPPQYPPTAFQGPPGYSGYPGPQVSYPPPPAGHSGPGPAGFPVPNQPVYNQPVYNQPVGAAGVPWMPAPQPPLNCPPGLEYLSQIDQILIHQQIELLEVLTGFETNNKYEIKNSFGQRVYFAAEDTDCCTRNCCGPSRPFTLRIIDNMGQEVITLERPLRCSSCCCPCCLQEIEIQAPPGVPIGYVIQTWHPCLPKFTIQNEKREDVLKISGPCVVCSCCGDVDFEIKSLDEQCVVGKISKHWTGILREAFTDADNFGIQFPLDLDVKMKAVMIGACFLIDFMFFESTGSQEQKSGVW
Sequence of UniProt Q9UKL6 (Q9UKL6 whole entry, looked up): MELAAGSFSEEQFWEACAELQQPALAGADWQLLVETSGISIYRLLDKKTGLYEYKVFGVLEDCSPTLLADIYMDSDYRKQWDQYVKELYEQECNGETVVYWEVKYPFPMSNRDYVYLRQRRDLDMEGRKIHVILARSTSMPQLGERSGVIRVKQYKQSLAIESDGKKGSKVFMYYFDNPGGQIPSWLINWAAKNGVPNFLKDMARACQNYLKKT

| Target | log2 fold change (saracatinib) | log2 fold change (sotrastaurin) | log2 fold change (alvocidib) | log2 fold change (Tubastatin A) | log2 fold change [1] | log2 fold change (defactinib) | log2 fold change (rucaparib) | log2 fold change [2] | log2 fold change (encorafenib) | log2 fold change [3] |
| --- | --- | --- | --- | --- | --- | --- | --- | --- | --- | --- |
| PPP1CA (UniProt P62136) | 0.036 | -0.03 | -0.027 | -0.024 | -0.009 | -0.033 | -0.008 | -0.028 | -0.009 | 0.018 |
| PPT2 isoform 3 (UniProt Q9UMR5) | 0.042 | 0.022 | -0.04 | 0.018 | 0 | -0.023 | 0.025 | 0.038 | -0.003 | 0.029 |
| PRKCQ (UniProt Q04759) | -0.034 | -0.903 (active) | -0.185 | 0.017 | -0.047 | -0.03 | 0.003 | 0.002 | 0.043 | -0.025 |
| PFDN1 (UniProt O60925) | -0.074 | -0.014 | -0.035 | 0.022 | -0.001 | -0.066 | -0.095 | 0.093 | 0.008 | -0.078 |
| PUF60 (UniProt Q9UHX1) | 0 | -0.035 | -0.138 | 0.048 | -0.197 | -0.173 | -0.003 | -0.007 | 0.049 | -0.012 |
| PLK1 (UniProt P53350) | 0.034 | -0.223 | 0.14 | -0.058 | -2.06 (active) | -0.165 | 0.052 | -0.008 | 0.058 | -0.013 |
| PCLAF (UniProt Q15004) | 0.057 | 0.057 | 0.138 | 0.08 | -0.094 | 0.076 | -0.094 | -0.161 | -0.046 | 0.093 |
| PIK3CB (UniProt P42338) | -0.019 | 0.01 | -0.026 | 0.001 | -0.011 | -0.04 | 0.014 | 0.042 | -0.015 | -0.003 |
| PCK2 (UniProt Q16822) | 0.021 | -0.003 | -0.113 | -0.139 | -0.006 | -0.048 | -0.009 | 0.015 | -0.007 | 0.01 |
| PLCB3 (UniProt Q01970) | -0.044 | -0.039 | -0.02 | -0.027 | 0.023 | -0.074 | -0.015 | -0.045 | 0.004 | -0.083 |
| POLR2I (UniProt P36954) | 0.134 | 0.033 | 0.371 | -0.266 | 0.009 | 0.141 | 0.162 | 0.02 | 0.015 | 0.023 |
| PTRHD1 (UniProt Q6GMV3) | -0.057 | 0.061 | -0.062 | 0.052 | 0.025 | 0 | -0.015 | -0.022 | -0.064 | 0.003 |
| PPP6R1 (UniProt Q9UPN7) | 0.058 | -0.064 | -0.017 | -0.08 | 0.038 | -0.058 | -0.013 | -0.044 | 0.034 | -0.027 |
| PLSCR1 (UniProt O15162) | 0.052 | 0.024 | 0.003 | 0.025 | -0.058 | 0.006 | -0.015 | 0.082 | -0.006 | 0.006 |
| PRPF38B (UniProt Q5VTL8) | 0.011 | -0.006 | -0.073 | -0.027 | -0.287 (active) | -0.27 (active) | -0.08 | -0.039 | 0.015 | 0.044 |
| PRKAA1 isoform 2 (UniProt Q13131) | 0.027 | 0.033 | -0.032 | -0.015 | -0.19 | -0.048 | -0.006 | -0.047 | 0.02 | -0.004 |
| PCTP (UniProt Q9UKL6) | 0.083 | -0.016 | 0.014 | -0.002 | 0 | -0.037 | -0.056 | 0.039 | -0.032 | 0.094 |
| PDLIM7 (UniProt Q9NR12) | 0.002 | 0.016 | -0.032 | -0.022 | -0.014 | -0.083 | 0.002 | -0.013 | 0.021 | -0.021 |
| PDS5A (UniProt Q29RF7) | -0.094 | -0.62 (active) | -0.122 | -0.235 | 0.051 | -0.045 | -0.025 | 0.053 | 0.028 | 0.006 |
| PATL1 (UniProt Q86TB9) | -0.075 | -0.16 | -0.127 | -0.001 | -0.135 | -0.078 | 0.131 | 0.025 | 0.155 | -0.066 |
| PSMD13 (UniProt Q9UNM6) | -0.073 | 0 | 0.061 | 0.038 | 0.027 | 0.068 | 0.024 | 0.043 | 0.063 | 0.003 |
| PHF5A (UniProt Q7RTV0) | 0.069 | 0.047 | 0.045 | -0.027 | 0.05 | 0.141 | 0.04 | -0.086 | -0.017 | 0.023 |
| PCID2 (UniProt Q5JVF3) | -0.164 | -0.22 | 0.012 | 0.006 | -0.033 | -0.281 | 0.051 | 0.008 | -0.036 | -0.101 |
| POLR2A (UniProt P24928) | -0.012 | 0.034 | 0.329 (active) | -0.012 | -0.035 | 0.241 | 0.126 | 0.025 | 0.027 | -0.07 |
| PSPC1 (UniProt Q8WXF1) | 0.007 | -0.062 | -0.068 | 0.041 | -0.036 | -0.342 (active) | 0.002 | -0.011 | 0.03 | -0.028 |
| PSMD12 (UniProt O00232) | -0.024 | -0.029 | 0.026 | 0.04 | 0.033 | 0.048 | 0.014 | 0.054 | 0.031 | -0.032 |
| PTMA (UniProt P06454) | 0.016 | -0.026 | -0.034 | 0.098 | -0.07 | -0.108 | 0.02 | 0.01 | -0.05 | -0.059 |
